Molecules are shown by their SMILES. The campaign covered roughly 2,100 compounds. About 760 (36%) were called active.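 How the source made its calls: active means thallium-flux fluorescence traces judged by eye to show enhanced or reduced glutamate response, manual score 1 or -1, so both directions (some results past the limit were not filed as active); inactive means the rest, including fluorescent or raised-baseline compounds.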 Only a sample is shown.

This test can be described thus: non-GIRK thallium flux modulation in mGlu8 cells, confirmation, counter-screen for GIRK activator project, cell-based, HEK-293 rmGlu8, no GIRK (AID 623868).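 Further: extra codes mark interference with 3 for fluorescent and 4 for baseline rise.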 The note with it: thallium flux fluorescence, at 10 µM, actives lie on both sides, codes: 1 enhancer, -1 blocker, 0 none, thallium stimulus containing EC20 glutamate. Background: The purpose of a counterscreen is to sort out artefacts and off-target activity.
As for `CC1(C)CC(=S)Nc2ccccc2S1`, the manual score is 1 (active).

Take `COc1ccc(-c2nnc(CSc3nc4ccccc4c(=O)n3C)o2)cc1OC`: the manual score is -1 (active).

Regarding `Cc1ccc(OCC(=O)N/N=C\c2ccc(-c3cccc(C(=O)O)c3)o2)c(C)c1`, the manual score was 0 (inactive).

Take `COc1ccc(C2=Nn3c(nnc3C3CCCCC3)SC2)cc1OC`: the manual score is -1 (active).

As to `S=c1nc(-c2ccc(Br)cc2)oc2c1CCCC2`, the manual score was 1 (active).

Take `CCCCN(CCCC)C(=S)NC(=O)C(C)(C)C`: the manual score was 1 (active).

Regarding `O=C(COC(=O)CCC1CCCC1)Nc1nc2c(F)c(F)c(F)cc2s1`, the manual score is 0 (inactive).

For the compound `Cc1oc(-c2cccc(Cl)c2)nc1CN1CCCC(C(=O)NCc2ccco2)C1` (stereo not drawn), the manual score is -1 (active).

Consider `CCOc1cc(C)nc(N2CCN(C3CCCCC3)CC2)n1`, for which the manual score was 0 (inactive).

Regarding `O=C(Nc1nnc(-c2ccc(Cl)cc2)o1)c1nc2ccccc2s1`, the manual score was 1 (active).

Take `O=C(NNC(=S)Nc1cccc(C(F)(F)F)c1)c1cccc(Cl)c1`: the manual score is 0 (inactive).

On to `Cc1ccc(CC(=O)N2CCN(c3cccc(C(F)(F)F)c3)CC2)cc1`, for which the manual score was 0 (inactive).

Turning to `Cc1cc(NC(=O)CSc2nc3ccccc3c(=O)n2Cc2ccccc2)no1`, the manual score was 0 (inactive).

Turning to `Cc1cccc2sc(NC(=O)Cn3cccc3)nc12`, the manual score is 1 (active).

For the compound `N/C(=N/O)c1nc(N2CCCC2)nc(N(c2ccccc2)c2ccccc2)n1`, the manual score was 0 (inactive).

On to `CC1=C(C(=O)Nc2cccnc2)C(c2ccc3c(c2)OCO3)C2=C(CCCC2=O)N1` (stereo not drawn), for which the manual score was 0 (inactive).

Take `Cc1[nH]n(-c2ccccc2)c(=O)c1/C=N/c1ccccn1`: the manual score is 1 (active).

In the case of `CC1CN(C2CC(C)(C)NC(C)(C)C2)CCC1=O` (stereo not drawn), the manual score is 0 (inactive).

As to `O=C1CC(C(=O)Nc2ccc(Br)cc2)C2(CCCC2)O1` (stereo not drawn), the manual score is 0 (inactive).

As for `CCCn1c(=N)n(CCOc2ccc(OC)cc2)c2ccccc21`, the manual score is 0 (inactive).

Consider `Cc1ncoc1C(=O)Nc1ccc(Oc2ccccc2)cc1`, for which the manual score was 0 (inactive).

Turning to `CCCn1nnc(NC(=O)COc2ccc(C3CCCCC3)cc2)n1`, the manual score was 0 (inactive).

Take `CC1CCCCC1NC(=S)Nc1ccc(SC(F)F)cc1` (stereo not drawn): the manual score is 0 (inactive).

On to `COc1ccc2c(c1)Sc1ccccc1N2CCN(C)C`, for which the manual score is 0 (inactive).

In the case of `S=c1[nH]c2cc(Cl)ccc2s1`, the manual score is 1 (active).

Consider `CC1CCCCN1CCCn1c(=S)[nH]c2ccccc2c1=O` (stereo not drawn), for which the manual score is 0 (inactive).

`CCCCn1c(SCC(=O)Nc2ccc(OC)cc2)nc2ccc(N3CCOCC3)cc2c1=O`: the manual score is 0 (inactive).

Turning to `CC(C)c1nc(N2CCOCC2)c(C#N)c2c1CCCC2`, the manual score is 0 (inactive).

With `CC(C)CN(C(=O)COC(=O)Cc1n[nH]c(=O)c2ccccc12)C1CCS(=O)(=O)C1` (stereo not drawn), the manual score is 0 (inactive).

With `CC1(C)CC(=O)c2c(noc2-c2ccccc2)C1`, the manual score was 0 (inactive).

As to `Fc1ccc(/C=N/n2c(-c3cccs3)n[nH]c2=S)cc1`, the manual score was 1 (active).

On to `Fc1ccc2nc(Nc3nc4c(F)cccc4s3)sc2c1`, for which the manual score is 1 (active).

In the case of `Cc1oc(-c2ccccc2F)nc1CS(=O)(=O)CC(=O)NCCN(C)C1CCCCC1`, the manual score was 0 (inactive).

For the compound `COCC(=O)/C=C1\Sc2ccccc2N1C`, the manual score is 0 (inactive).

Consider `COc1ccc(/C=C2\N=C(SC)NC2=O)cc1`, for which the manual score was 1 (active).

As for `CCN(CC)S(=O)(=O)c1cc(NC(=O)Cn2cnc3ccccc3c2=O)ccc1C`, the manual score was 0 (inactive).

Regarding `O=C(c1ccc2nccnc2c1)N1CCN(Cc2ccc3c(c2)OCO3)CC1`, the manual score was 0 (inactive).

In the case of `O=C(CN1CCCCC1)Nc1cccc(Oc2ccccc2)c1`, the manual score is 0 (inactive).

With `Cn1c(=O)c(NCCO)c2c3c(cccc31)C(=O)c1ccccc1-2`, the manual score was 3 (inactive).

As for `Cc1nnc(NC(=O)CCSc2ccccc2)s1`, the manual score was 0 (inactive).

Consider `CCOP(=O)(c1ccccc1)c1nc(-c2ccccc2C)oc1N1CCCCC1` (stereo not drawn), for which the manual score was 0 (inactive).

With `COc1ccc(OC)c(C(=O)c2coc3ccc(O)c(CN4CCOCC4)c23)c1`, the manual score is 0 (inactive).

Regarding `O=C(NC(=S)NCc1ccccc1)c1ccccc1F`, the manual score was 1 (active).

Turning to `COC(=O)c1cc(NC(=O)c2ccoc2C)cc(C(=O)OC)c1`, the manual score is 0 (inactive).

As for `CC(C)CCOP(=O)(c1ccc(N(C)C)cc1)C(O)c1ccccn1` (stereo not drawn), the manual score is 0 (inactive).

For the compound `COC(=O)c1sc(NC(=S)NC(=O)c2ccccc2Cl)nc1C`, the manual score is 1 (active).

Turning to `CCC(C)NC(=O)CSc1nc2ccccc2c(=O)n1Cc1ccc(OC)cc1` (stereo not drawn), the manual score was 1 (active).

In the case of `CCN(CC)S(=O)(=O)c1cccc(-c2n[nH]c(=S)n2/N=C/c2ccc(C(=O)OC)cc2)c1`, the manual score is 1 (active).

In the case of `COc1c2occc2c(OC)c2c(=O)cc(C(F)(F)F)oc12`, the manual score was 0 (inactive).

For `Cc1ccc(-c2csc3nc[nH]c(=S)c23)cc1C`, the manual score was 1 (active).

`CCOc1ccc(C2=NNC(c3cccs3)=Nc3ccc(OC)cc32)cc1`: the manual score is 0 (inactive).

On to `O=C(Cc1ccccc1)Nc1nc(-c2cccs2)cs1`, for which the manual score is 0 (inactive).

Take `COC(=O)c1ccc(CSc2nc3c(c(=O)n2-c2ccc(F)cc2)SCC3)o1`: the manual score was -1 (active).

Consider `CCOC(=O)N1CCN(C(=O)CSc2nc3c(c(=O)n2-c2ccccc2OC)SCC3)CC1`, for which the manual score was -1 (active).

With `CCOC(=O)c1c(-c2ccccc2)csc1NC(=S)NC`, the manual score was 1 (active).

As for `O=C(NNc1ncc(C(F)(F)F)cc1Cl)c1c(Cl)cccc1Cl`, the manual score is 0.5 (inactive).

Consider `COc1ccc(C(CCNCc2ccccc2F)c2ccc(F)cc2)cc1` (stereo not drawn), for which the manual score is 0 (inactive).

For the compound `C1CCC2(CC1)OCC1(CO2)COC2(CCCCC2)OC1`, the manual score is 0 (inactive).

With `COC(=O)c1sccc1NC(=O)CSc1ccccc1NS(=O)(=O)c1ccc(Cl)cc1`, the manual score is 0.5 (inactive).

Take `Cc1cc(NC(=O)Nc2ccccc2)n(-c2ccccc2)n1`: the manual score is 0 (inactive).

On to `CCOC(=O)c1ccccc1NC(=O)CSc1nnc(Cc2cccn2C)n1-c1ccc(F)cc1`, for which the manual score is 0 (inactive).

In the case of `Clc1ccc(OCCn2ccnc2)c(Cl)c1`, the manual score is 0 (inactive).

Take `Cn1nc(C(F)(F)F)c2cc(NC(=O)OCc3ccc(F)cc3)sc21`: the manual score was 0 (inactive).

In the case of `CN(C)S(=O)(=O)c1cccc(NC(=O)COc2cccc(C#N)c2)c1`, the manual score is 0 (inactive).

Regarding `N#C/C(=C/c1ccc(N2CCOCC2)o1)c1nc2ccccc2[nH]1`, the manual score was 3 (inactive).

Turning to `COc1ccc(S(=O)(=O)N(CC(=O)N2CCN(c3ccccc3)CC2)c2ccccc2)cc1`, the manual score was 0 (inactive).

As to `CC(=O)Nc1cccc2c1C(=O)N(c1cccc(C)c1)C2=O`, the manual score is 0 (inactive).

For `Cc1[nH]n(-c2ccc(F)cc2)c(=O)c1/C=N/c1sc2c(c1C#N)CCCC2`, the manual score was 3 (inactive).

As to `COc1cccc(NC(=O)CSc2nc(N)cc(N)n2)c1`, the manual score is 0 (inactive).

As for `C=CCNC(=O)NC(=S)c1ccccc1`, the manual score is 1 (active).

In the case of `CCCCn1c(N)c(C(=S)NC(=O)CC(C)(C)C)c(=O)n(C)c1=O`, the manual score was 1 (active).

For `COc1ccc(-n2cc(-c3ccccc3)[nH]c2=S)cc1`, the manual score was 1 (active).

Consider `Cn1c(C(=O)OC(C(=O)NC2CCCCC2)c2ccncc2)cc2sccc21` (stereo not drawn), for which the manual score was 0 (inactive).

Turning to `CN1CC=C2C(C#N)=C(N)C(C#N)(C#N)[C@H](c3cccc(Cl)c3)C2C1` (stereo partly drawn), the manual score was 3 (inactive).

In the case of `c1cn(C23CC4CC(CC(C4)C2)C3)cn1`, the manual score is 0.5 (inactive).

In the case of `COc1ccc2cc(C(=O)Nc3ccccc3)sc(=O)c2c1OC`, the manual score is 0 (inactive).

On to `O=C(N/N=C\c1ccc(Cl)s1)c1cccs1`, for which the manual score was 1 (active).

With `CCCOC(=O)NC(CC)COC(=O)Nc1cccc(C)c1C` (stereo not drawn), the manual score was 0 (inactive).

Regarding `COc1ccc2[nH]c(C)c(C(=O)CN3CC(C)OC(C)C3)c2c1` (stereo not drawn), the manual score was 0 (inactive).

As for `CCN(CC)c1ccc2cc(C=O)c(=O)oc2c1`, the manual score was 3 (inactive).

Take `Cc1ccc(C(=O)NNC(=S)NC(=O)c2ccc(Cl)cc2Cl)cc1`: the manual score was 1 (active).

Turning to `COc1cc(NC(=O)CS(=O)(=O)c2ccc(C)cc2)cc(OC)c1OC`, the manual score is 0 (inactive).

For `CC1CCN(c2ccc(/C=N/n3nnnc3N)cc2[N+](=O)[O-])CC1`, the manual score is 0 (inactive).

With `Cc1cccc(OCC(=O)Nc2ccccc2N2CCN(C(=O)C(C)C)CC2)c1C`, the manual score was -1 (active).

As to `NC(=O)Nc1cccc2ccccc12`, the manual score was 0 (inactive).

As to `Cc1ccc(NC(=O)C(c2ccccc2)C2CCCC2)cc1` (stereo not drawn), the manual score is 0 (inactive).

For `COc1ccc(NC(=S)SC)cc1OC`, the manual score was 0 (inactive).

Regarding `O=C(NC(=S)N1CCN(c2ccc(F)cc2)CC1)C12CC3CC(CC(C3)C1)C2`, the manual score is 1 (active).

As for `O=C1c2ccccc2C(=O)N1Nc1ccccc1`, the manual score was 0 (inactive).

As for `C/C(N)=C(/C#N)C(=O)CSc1nc2cc(Cl)ccc2c(=O)n1-c1ccc(C)cc1`, the manual score was 1 (active).

In the case of `Cc1ccnc(NC(=S)NC(=O)/C=C/c2ccco2)c1`, the manual score is 0 (inactive).

As for `CC(C)(C)c1ccc(-c2n[nH]c(=S)n2C2CCCC2)cc1`, the manual score was 1 (active).

Turning to `CCCc1nnc2n1N=C(c1ccc(OC)c(OC)c1)CS2`, the manual score was -0.5 (inactive).

For `CC/C(=N\NC(=S)Nc1ccc(OC)cc1)c1ccc(OC(F)F)cc1`, the manual score was 1 (active).

As to `CC(C)Cn1c2c(c(O)c(C(=O)Nc3ncccc3O)c1=O)CCCC2`, the manual score is -1 (active).

In the case of `O=C(NC(=S)N1CCCc2ccccc21)c1ccccc1`, the manual score is 1 (active).

Take `CCOC(=O)c1cnn2c1[nH]c(=O)c1ccccc12`: the manual score is 1 (active).

As for `O=C(NC(=S)N1CCN(Cc2ccc3c(c2)OCO3)CC1)c1cccc(Br)c1`, the manual score was 1 (active).

On to `CC(C)(C)C(=O)Nc1nc2c(s1)COc1ccccc1-2`, for which the manual score was -0.5 (inactive).

On to `COc1ccc(C(C)n2c(C)c3c(C)nnc(C)c3c2C)cc1` (stereo not drawn), for which the manual score is 0 (inactive).

Regarding `O=C(CSc1nnc(-c2c[nH]c3ccccc23)n1-c1ccc(F)cc1)NCc1ccco1`, the manual score was -1 (active).

As for `c1ccc2c(NC3CCCC3)nnc(NC3CCCC3)c2c1`, the manual score is 0 (inactive).

`N#CCCn1nc(-c2ccc(Cl)cc2)cc1Nc1ccccc1NC(=O)C(F)(F)F`: the manual score was 0 (inactive).

The record behind these values is PubChem BioAssay AID623868 (Vanderbilt High Throughput Screening Facility, 2012).
